Screening data: PubChem, National Center for Advancing Translational Sciences (NCATS)
Shown are actives, neighbours in structure and some others; about 14% of the full set was active somewhere.
Shiga toxin inh: A qHTS for Small Molecule Inhibitors of Shiga Toxin | Vero cells, Shiga toxin protein synthesis inhibition reporter | inhibition, % at 38.7 µM | AID 2315, 2010 | 290,000 compounds, 9.2% hits; in the data active = inhibition mostly above about 28%, no sharp cut-off; inactive = mostly below about 43%; also: 0% is about no effect
LmPK inh: qHTS Assay for Inhibitors of Leishmania Mexicana Pyruvate Kinase (LmPK); purified LmPK, Kinase-Glo ATP luminescence, 1 h; Potency, µM (series often up to 57.5 µM), without a hit: at the top dose activity change, negative = inhibition, usual class: inhibitors; 290,000 compounds, 0.37% hits; also: potency is read from the fitted curve at half-maximal effect; % is scaled to controls: 0 for no effect and ±100 for the full control effect
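Screened at intermediate enzyme activity to detect both inhibitors and activators: LmPK at 0.1 nM, with a 0.5 nM enzyme column as activation reference. PEP 0.5 mM, ADP 0.1 mM; ATP detected by luminescence after 1 h.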
CHX counter: Cycloheximide Counterscreen for Small Molecule Inhibitors of Shiga Toxin. cell reporter, cycloheximide protein synthesis inhibition counterscreen. max response, %. 300,000 compounds, 12% hits. AID 2314, 2010; in the data active = max response mostly above about 13%, no sharp cut-off; inactive = mostly below about 14%; also: read at 38.3 µM for the half of the compounds with a filed dose; 0% is about no effect
FBPA Giardia inh: qHTS Assay for Inhibitors of Fructose-1,6-bisphosphate Aldolase from Giardia Lamblia. A8B2U2. purified Giardia FBPA. Potency, µM (top dose mostly 59.6 µM), inactives show at the top dose activity, negative = inhibition, actives largely listed as inhibitors. 290,000 compounds, 0.71% hits. AID 2451, 2010; also: potency is read from the fitted curve at half-maximal effect; % is scaled to controls: 0 for no effect and ±100 for the full control effect; nearly all actives have a fitted effect of over 55% in size
Target sequence (A8B2U2 whole entry, looked up): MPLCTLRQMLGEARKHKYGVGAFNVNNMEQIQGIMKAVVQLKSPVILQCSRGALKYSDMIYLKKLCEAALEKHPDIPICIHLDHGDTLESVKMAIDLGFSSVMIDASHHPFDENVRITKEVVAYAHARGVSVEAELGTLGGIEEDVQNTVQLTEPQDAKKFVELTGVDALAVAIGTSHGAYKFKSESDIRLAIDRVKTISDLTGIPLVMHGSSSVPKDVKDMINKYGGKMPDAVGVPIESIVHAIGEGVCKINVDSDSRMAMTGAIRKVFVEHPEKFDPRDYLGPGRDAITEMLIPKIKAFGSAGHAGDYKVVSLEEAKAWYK
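40 nM FBPA preincubated 10 min at RT with compound (up to 57.5 uM final), then substrate plus GAPDH/TPI/NAD/arsenate coupling and diaphorase/resazurin added. Fluorescence read after 20 min at RT, 525/598 nm.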
NS1 inh: qHTS Assay for Inhibitors of Influenza NS1 Protein Function; Potency, µM (doses to about 46.1 µM), inactives show top-dose activity, positive = more growth; 270,000 compounds, 0.4% hits; AID 2326, 2010; calls by dose curve; also: potency is read from the fitted curve at half-maximal effect; actives are rising curves; nearly all actives have a fitted effect of over 50% in size
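In this qHTS, NS1 from influenza A is expressed in budding yeast, where it slows growth. Cells are switched from glucose to 2% galactose medium (pH 6.0, -URA), treated with compound, and growth recovery is read at OD600.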
An asterisk follows results filed as active; i = inactive; ? = inconclusive; nt = not tested or not shown; [ ] = dose if it differs, or a comment. Unless noted, calls follow the shape of the dose curve; as a rule, active = well fitted curve in the direction sought with a large enough effect; inconclusive = small, poorly fitted or top-dose-only effect, or another doubt; inactive = no such curve, though single readings can be large; an effect the other way counts as inactive or inconclusive.

SMILES	Shiga toxin inh	LmPK inh	CHX counter	FBPA Giardia inh	NS1 inh
CC(CN1CCCCC1)OC(=O)COc1ccc(Br)cc1 (stereo unspecified)	-5.8	-6.1%	-2.4	-23.2%	7.2%
COc1cc(NC(C)=O)ccc1NC(=O)c1cc2ccccc2o1	20.9	-3.5%	15.5*	1.5%	4.4%
FC(F)(F)c1cccc(NC(=S)NC2CCCC2)c1	3.7	-0.5%	-1.5	-4.2%	-40.7%
O=C(NNc1nc2ccccc2o1)c1ccccc1	55.5*	-23.0%	29.8*	5.2%	-0.5%
O=c1ccc(-c2ccc(S(=O)(=O)NCC3CCN(Cc4ccccc4F)CC3)s2)n[nH]1	-8.7	-4.2%	-2.1	nt	-5.4%
Nc1ncnc(Nc2ccc(F)cc2)n1	30.8	-8.6%	9.6	2.8%	4.7%
COc1ccc(NC(=O)COc2ccc3c(c2)OCO3)cc1	32.3	-0.3%	7.7	-3.9%	0.3%
O=C(/C=C/c1c(F)cccc1Cl)c1ccc(F)cc1	131.9*	-23.6%	34.7*	-2.8%	-6.1%
COc1cccc(-c2cc(C(=O)N3CCN(C(c4ccccc4)c4ccccc4)CC3)no2)c1	22.0	2.4%	20.7	1.8%	6.1%
Cc1ccn2c(C(=O)N/N=C\c3cccs3)c(C)nc2c1	42.9	0.9%	16.2*	-1.4%	-6.6%
COCC(C)n1c(C)cc(C(=O)COC(=O)c2ccc3ncsc3c2)c1C (stereo unspecified)	68.1*	9.5%	24.3*	8.7%	3.3%
COC(=O)Nc1nc2ccc(C(=O)c3cccs3)cc2[nH]1	nt	nt	nt	-4.6%	0.0%
COc1ccc(Cn2c(=O)sc3ccccc32)cc1	-1.2	-3.3%	0.5	23.8%	?
Cc1nn(-c2ccccc2)c(C)c1/C=N/NC(=O)CSc1nnc(SCc2ccc(Cl)cc2)s1	26.2	0.9%	40.8*	-3.2%	12.4%
CC(C)C[C@H](N)C(=O)O	nt	nt	nt	nt	0.7%
Cc1ccc(NC(=O)c2c(C)nc(Nc3nc4ccccc4o3)nc2C)cc1	26.5	-1.2%	6.7	-1.9%	6.4%
CN(C)/C=C/C(=O)c1ccccc1	63.4*	-2.0%	41.1*	-17.9%	-7.2%
Cc1ccccc1C(=O)Nc1sc(C)c(C)c1C(=O)c1ccccc1	-6.5	2.4%	-1.1	-4.7%	8.8%
CCOc1ccc(NC(=O)Cn2nnc3c(cnn3-c3ccc(F)cc3)c2=O)cc1	-2.0	6.4%	-3.0	1.3%	nt
O=[N+]([O-])c1nn(-c2ccc(Cl)cc2)n(O)c1=NCc1cccnc1	39.5	-1.3%	22.5*	-8.7%	-24.4%
CCOc1ccc(/C=N/N2C(C)CCCC2C)cc1 (stereo unspecified)	49.6	0.8%	37.4*	18.6%	8.7%
O=C(Nc1ncc([N+](=O)[O-])s1)c1ccccc1Br	65.1*	0.1%	49.6*	-13.5%	-118.2%
CCOC(=O)/C=C1\Nc2ccccc2OC1=O	10.6	7.5%	20.9*	-15.8%	-25.1%
COc1ccc(C(=O)NC(=C(Cl)Cl)S(=O)(=O)c2ccc(C)cc2)cc1	38.7	-3.3%	21.5*	nt	3.9%
Cc1ccc(Cl)cc1NC(=O)Nn1cnnc1	-12.3	0.8%	-2.1	5.1%	-3.2%
SMILES	Shiga toxin inh	LmPK inh	CHX counter	FBPA Giardia inh	NS1 inh
CC(=O)OCC(=O)Nc1ccc(SC(F)F)cc1	-6.0	-5.9%	8.5	-2.4%	0.6%
COc1ccc(Cl)cc1NC(=O)C1COc2ccccc2O1 (stereo unspecified)	44.9*	-0.7%	38.1*	-8.8%	nt
CN(C)CCCN(C(=O)/C=C/c1cccs1)c1nc2ccc(F)cc2s1	-38.6	0.9%[11.5 µM]	-14.7	-4.6%	nt
O=C1CCN(CCc2ccccc2)CCN1[C@H](CSc1ccc(Br)cc1)Cc1ccccc1	-5.5	2.4%	-4.6	-4.0%	-51.8%
CC/C(=N\NC(=O)c1cc(C2CC2)[nH]n1)c1ccccc1	68.6*	4.1%	15.4*	-7.3%	-0.1%
CC(C)c1ccccc1OCC(=O)Nc1ccccc1C(=O)N1CCOCC1	-6.0	-1.4%	-3.3	2.3%	7.5%
COc1ccc(-c2ncncc2-c2ccc(OC)c(OC)c2)c(O)c1	5.9	-2.2%	17.6	-15.5%	0.4%
O=C(Nc1ccc(S(=O)(=O)Nc2ncccn2)cc1)c1cccnc1	113.7*	-1.8%	58.8*	-0.2%	1.4%
CN(C)CCN(C(=O)c1ccc2ccccc2c1)c1nc2ccc(Br)cc2s1	44.0	-8.5%	16.4*	nt	-68.4%
Cc1ccc(/C=N\NC(=O)C2CC(=O)N(c3ccccc3)C2)o1 (stereo unspecified)	25.3	-5.7%	24.4*	-3.6%	4.2%
COC(=O)[C@@H]1CC[C@H](C)[C@@H](c2ccc(C)cc2)N1C(=O)c1ccc(/C=N\O[C@@H](C)c2cn([C@H]3COC[C@H]3O)nn2)cc1	nt	nt	nt	-0.1%[12.9 µM]	nt
Cc1ccccc1CNC(=O)Nc1cccs1	66.0*	-4.5%	50.8*	0.8%	6.6%
COc1ccc([C@]23Cc4c(ccc5ccccc45)C(O2)C2=C(CCCC2=O)O3)cc1	i	-6.8%[11.5 µM]	6.4	-3.8%[12.9 µM]	?
CC(=O)Oc1ccccc1C(=O)O	nt	nt	nt	-2.8%	6.2%
O=C(c1ccccc1Cl)N1N=C(c2ccc(Br)cc2)CC1c1nc2ccccc2[nH]1 (stereo unspecified)	28.0	8.8%	17.2*	0.5%	-80.9%
CO[C@@H]1/C=C\O[C@]2(C)Oc3c(C)c(O)c4c(O)c(cc(O)c4c3C2=O)NC(=O)/C(C)=C\C=C/[C@H](C)[C@@H](O)[C@H](C)[C@H](O)C(C)[C@H](OC(C)=O)[C@@H]1C (stereo partly specified)	nt	nt	nt	nt	-10.5%
CC(C)(O)C#Cc1ccc(C(=O)NCc2cccs2)s1	32.9	-1.0%	26.4*	1.3%	-5.6%
Cn1cc(Cl)c(C(=O)Nc2nc3ccc(Cl)cc3s2)n1	70.6*	4.8%	57.1*	5.5%	-20.6%
Cc1cc(N2C(=O)C(O)=C(C(=O)c3cc4ccccc4o3)C2c2cccs2)no1 (stereo unspecified)	40.4	0.7%	19.3*	nt	-1.4%
N/C(=N\c1nc2ccccc2o1)NC(=O)c1cccc(Cl)c1	33.4	7.5%	1.9	1.7%	1.5%
CCOc1ccc2nc(SCC3CC3(Cl)Cl)[nH]c2c1 (stereo unspecified)	114.5*	-1.1%	55.5*	-18.3%	-3.8%
Cc1ccc(C(=O)CC2(O)C(=O)N(CN3CCOCC3)c3ccccc32)cc1 (stereo unspecified)	44.4*	-0.1%	18.1*	21.6%	1.9%
COc1ccccc1NC(=O)C(=O)NCC1COc2ccccc2O1 (stereo unspecified)	14.1	3.0%	23.4*	-2.2%	-10.4%
COc1ccccc1N1C(=O)NC(=O)/C(=C/c2ccc3c4c(cccc24)CC3)C1=O	33.2	1.0%	17.5*	?	?
O=C(Nc1ccc2oc(-c3ccncc3)nc2c1)c1ccccc1F	62.6*	1.1%	12.7	-9.3%	-24.9%
SMILES	Shiga toxin inh	LmPK inh	CHX counter	FBPA Giardia inh	NS1 inh
CSc1ccc(/C=C2\C(=N)N3N=C(CC(=O)N4CCOCC4)SC3=NC2=O)cc1	-5.5	-7.9%	-1.5	nt	4.1%
O=C(Nc1ccc2c(c1)OCO2)c1ccc2nc[nH]c2c1	68.3*	-25.8%	52.3*	-14.2%	15.6%
Cc1cc(NC(=O)CSc2nc3ccsc3c(=O)n2CCCC(=O)NCCc2ccccc2)no1	2.1	4.5%	10.1	3.8%	nt
CCC(=O)c1c(NC(CC)CO)cc(C)oc1=O (stereo unspecified)	-21.5	-2.0%	13.8	4.6%	nt
CC1(C)Cc2c(cnn2-c2cccc(F)c2)C(NC(=O)CCN2CCCC2=O)C1 (stereo unspecified)	10.9	-4.2%	11.0	4.2%	-6.6%
CSCC[C@H](N)C(=O)N[C@@H](CCCN=C(N)N)C(=O)N[C@@H](Cc1ccccc1)C(=O)N[C@@H](Cc1ccccc1)C(=O)N[C@H](C(=O)O)C(C)C	-10.3	nt	-8.6	3.2%	nt
CCc1cccc(NC(=O)c2ccc(CNc3c(N4CCCC4)c(=O)c3=O)cc2)c1	7.3	1.1%	-1.8	0.8%	0.8%
COc1ccc(/C=C/C(=O)c2ccccc2)c(OC)c1	74.1*	-18.0%	23.3*	-2.2%	nt
